Source: PubChem BioAssay (Tox21)
“And” between values parts separate entries of the source, which are not always exact repeats. Identical values can stand only once. Records with an inconclusive call do not appear. More than one record can exist for a structure, and the calls need not agree. The source made the active and inactive calls. Calls come from the whole dose curve; as a rule, active = well fitted curve in the direction sought with a large enough effect in the repeat runs; inconclusive = weak or mixed curves; inactive = no such curve, though single readings can be large; an effect the other way counts as inactive or inconclusive.

How the values were obtained:
[1] = qHTS RealTime-Glo MT Cell Viability Assay in HEK293 cells - 0 hour (AID 1224880); note: top concentration of the series differs between compounds; nearly all actives have a fitted effect of over 45% in size
Method in brief: (§1)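 HEK293 cells mixed with RealTime-Glo reagents (NanoLuc plus cell-permeant prosubstrate) at 600 cells/well, preincubated 5 h at 37 C/5% CO2, then given 23 nL compound in DMSO. Nonlytic luminescence from viable cells was read at 0, 8, 16, 24, 32 and 40 h.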

[2] = A CellTox Green Cytotoxicity Assay to monitor cytotoxicity in HEK293 cells - 32 hour (AID 1224881); note: nearly all actives have a fitted effect of over 40% in size; note: potency is the fitted concentration of half-maximal effect
Method in brief: (§2)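 HEK293 cells premixed with CellTox Green dye were seeded at 600 cells/well and left 5 h at 37 C/5% CO2 before pin transfer of 23 nL compound in DMSO. Fluorescence from dye bound to dead-cell DNA was read during 40 h treatment.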

[3] = A CellTox Green Cytotoxicity Assay to monitor cytotoxicity in HepG2 cells - 0 hour (AID 1224882); note: nearly all actives have a fitted effect of over 35% in size
Method in brief: (§3)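 HepG2 cells were seeded together with the CellTox Green dye at 600 cells/well, left 5 h at 37 C/5% CO2, then given compounds in DMSO. Fluorescence from dye bound to dead-cell DNA was read repeatedly over 40 h of treatment at 37 C.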

[4] = A CellTox Green Cytotoxicity Assay to monitor cytotoxicity in HepG2 cells - 32 hour (AID 1224883); note: nearly all actives have a fitted effect of over 50% in size; note: potency is the fitted concentration of half-maximal effect
Method in brief: as §3

[5] = A CellTox Green Cytotoxicity Assay to monitor cytotoxicity in HEK293 cells - 8 hour (AID 1224884); note: nearly all actives have a fitted effect of over 35% in size; note: potency is the fitted concentration of half-maximal effect
Method in brief: as §2

[6] = qHTS RealTime-Glo MT Cell Viability Assay in HepG2 cells - 16 hour (AID 1224885); note: nearly all actives have a fitted effect of over 50% in size; note: potency is the fitted concentration of half-maximal effect
Method in brief: (§4)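 HepG2 cells were seeded at 600 cells/well together with NanoLuc luciferase and a cell-permeant prosubstrate, preincubated 5 h at 37 C/5% CO2, then pin-dosed with compounds in DMSO. Nonlytic luminescence from viable cells was read at each time point.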

[7] = qHTS RealTime-Glo MT Cell Viability Assay in HEK293 cells - 8 hour (AID 1224887); note: nearly all actives have a fitted effect of over 50% in size; note: potency is the fitted concentration of half-maximal effect
Method in brief: as §1

[8] = A CellTox Green Cytotoxicity Assay to monitor cytotoxicity in HEK293 cells - 16 hour (AID 1224888); note: nearly all actives have a fitted effect of over 35% in size
Method in brief: as §2

[9] = qHTS RealTime-Glo MT Cell Viability Assay in HepG2 cells - 0 hour (AID 1224889); note: nearly all actives have a fitted effect of over 50% in size
Method in brief: as §4

[10] = qHTS RealTime-Glo MT Cell Viability Assay in HEK293 cells - 24 hour (AID 1224886); note: nearly all actives have a fitted effect of over 50% in size; note: potency is the fitted concentration of half-maximal effect
Method in brief: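 HEK293 cells were seeded at 600 cells/well together with NanoLuc luciferase and cell-permeant prosubstrate, preincubated 5 h at 37 C/5% CO2, then given compound in DMSO by pintool. Luminescence from viable-cell prosubstrate reduction was read repeatedly over 40 h.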

Measured: Potency

CNC(=O)Oc1cccc2c1OC(C)(C)O2
not listed: [10]
inactive: all other assays above

C=C(C)[C@H]1Cc2c(ccc3c2O[C@@H]2COc4cc(OC)c(OC)cc4[C@@H]2C3=O)O1
active: [4] 27.9 µM and 24.5 µM | [6] 31.3 µM and 27.5 µM | [10] 62.5 nM and 12.3 nM and 47.7 nM | [7] 249 nM and 219 nM and 60.1 nM
inactive: all other assays above

CCCCOCCOP(=O)(OCCOCCCC)OCCOCCCC
not listed: [10]
inactive: all other assays above

CCCCC(CC)COC(=O)Cl (centres undefined)
inactive: all assays above

CCN(CC)C(=O)/C(Cl)=C(\C)OP(=O)(OC)OC
not listed: [5]
inactive: all other assays above

c1ccc(P(c2ccccc2)c2ccccc2)cc1
not listed: [10]
inactive: all other assays above

C=CCN(CC=C)C(=O)C(Cl)Cl
inactive: all assays above

Cc1ccccc1[N+](=O)[O-]
not listed: [5]
inactive: all other assays above

N#CCCCl
inactive: all assays above

CC(C)(C)c1ccccc1O
44.2 µM (active) and inactive: [2]
active: [4] 49.5 µM
inactive: all other assays above

O=Cc1ccco1
42.2 µM (active) and inactive: [5]
active: [2] 23.7 µM
not listed: [8]
inactive: all other assays above

Cc1cccc(N)c1N
not listed: [10]
inactive: all other assays above

O=[N+]([O-])c1cccc2ccccc12
not listed: [10]
inactive: all other assays above

CC(C)C(=O)OCC(C)(C)C(OC(=O)C(C)C)C(C)C (centres undefined)
not listed: [10]
inactive: all other assays above

Oc1cc(Cl)ccc1Cl
not listed: [10]
inactive: all other assays above

O=C(NC(=O)c1c(F)cccc1F)Nc1ccc(Cl)cc1
not listed: [5] | [10]
inactive: all other assays above

CCC(C)(C)c1ccc(O)cc1
active: [2] 49.5 µM and 43.6 µM | [4] 44.1 µM and 38.9 µM and 21.3 µM
not listed: [5] | [8]
inactive: all other assays above

O=[N+]([O-])c1ccc(O)c([N+](=O)[O-])c1
not listed: [2] | [5]
inactive: all other assays above

CCN(N=O)C(N)=O
not listed: [4]
inactive: all other assays above

CC1(C)C(C=C(Cl)Cl)C1C(=O)OC(C#N)c1cccc(Oc2ccccc2)c1 (centres undefined)
not listed: [4]
inactive: all other assays above

CN(C)C(=O)Nc1ccc(Cl)cc1
not listed: [4] | [10]
inactive: all other assays above

C[C@]12CCC(=O)C[C@@H]1CC[C@@H]1[C@@H]2CC[C@]2(C)[C@@H](O)CC[C@@H]12
38.4 µM (active) and inactive: [2]
active: [10] 21.6 µM
not listed: [1] | [9]
inactive: all other assays above

c1ccc(-c2cccc(-c3ccccc3)c2)cc1
not listed: [4]
inactive: all other assays above

CC(C)c1ccc(CO)cc1
not listed: [1]
inactive: all other assays above

CCC(C)(c1ccc(O)cc1)c1ccc(O)cc1
not listed: [5] | [10]
inactive: all other assays above
